Sampled rows, rich in hits. Any-hit rate of the full collection: about 0.92%.
CIT2 TOR yeast: modulators of CIT2-GFP expression in yeast, primary screen, S. cerevisiae, GFP fusion, multiplex flow cytometry, MLPCN library; AID 2029, 2009; GFP response vs DMSO, % at 10 µM; S. cerevisiae CIT2-GFP strain, 3 h; 100 means same as DMSO wells; 320,000 tested, 0.065% active;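 active = GFP response relative to DMSO above a set limit, near the screen mean plus 3 SD, cut at about 150% in these data; inconclusive = Fewer than 70 cells measured for a yeast strain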;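 also: ratio of well median GFP fluorescence to mean of DMSO wells on the plate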
RPL19A-GFP yeast: RPL19A-GFP expression modulators in yeast, primary screen, cell-based, S. cerevisiae, multiplex flow cytometry, MLPCN. percent response vs DMSO, % at 10 µM. 330,000 tested, 0.3% active. S. cerevisiae RPL19A-GFP strain, 3 h; active compounds read low;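 active = percent response vs DMSO below 50%; inconclusive = fewer than 70 events counted for the yeast strain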;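 also: median channel GFP fluorescence of the barcoded RPL19A-GFP strain; lower means less RPL19A-GFP as with rapamycin TOR inhibition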
MEP2 TOR yeast: modulators of MEP2-GFP levels in yeast, primary screen, S. cerevisiae, multiplex flow cytometry, MLPCN library; S. cerevisiae MEP2-GFP strain, 3 h; 100% = DMSO control level; GFP response vs DMSO, % at 10 µM; 330,000 tested, 0.51% active;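 active = GFP response versus DMSO above a set limit, roughly screen mean plus 3 SD, cut at about 180% in these data; inconclusive = fewer than 70 cells counted for a yeast strain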;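 also: median GFP fluorescence of the barcode-gated MEP2-GFP cells per well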
AGP1-GFP MLPCN: modulators of AGP1-GFP expression in yeast TOR pathway, primary screen, cell-based, multiplex flow cytometry, S. cerevisiae, MLPCN library. 3 h; GFP as percent of DMSO wells. 320,000 tested, 0.02% active. GFP response vs DMSO, % at 10 µM. AID 2066, 2009;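 active = GFP response relative to DMSO above a set limit, near screen average plus 3 SD, cut at about 150% in these data; inconclusive = fewer than 70 cells counted for the yeast strain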;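 also: median GFP channel fluorescence of the gated AGP1 strain per well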
LAP4-GFP MLPCN: modulators of LAP4-GFP expression in yeast, primary screen, S. cerevisiae, multiplex flow cytometry, MLPCN library; 3 h; median GFP as percent of DMSO wells; GFP response vs DMSO, % at 10 µM; 320,000 tested, 0.34% active; AID 2023, 2009;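 active = GFP response vs DMSO above a set limit, about the screen mean plus 3 SD, cut at about 150% in these data; inconclusive = under 70 cell events counted for the yeast strain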
Numbers stand for hits; 0 = inactive; ? = inconclusive; - = no result shown; [ ] = another dose, or the depositor's remark.

SMILES | CIT2 TOR yeast | RPL19A-GFP yeast | MEP2 TOR yeast | AGP1-GFP MLPCN | LAP4-GFP MLPCN
CC(=O)c1ccccc1NC(=O)C1CCCN(C(=O)c2ccc(Cl)cc2)C1 (stereo not given) | 0 | 0 | 0 | 0 | 0
O=C(O)c1ccc(N/N=C/c2ccc(-c3cc(Cl)ccc3Cl)o2)cc1 | ? | 0 | 269[may fluoresce violet] | 0 | 0
CCOC(=O)C1CCCN(c2c(C(=O)c3ccccc3)cnc3ccccc23)C1 (stereo not given) | 190 | 0 | 195 | 0 | 0
Cc1ccc(S(=O)(=O)/N=C(/c2ccccc2)N2CCOCC2)cc1 | 0 | 0 | 0 | 0 | 0
CCOC(=O)C1=C(C)N=C2SC(C(=O)OC)=CC(=O)N2C1c1ccc(F)cc1 (stereo not given) | 0 | 0 | 0 | 0 | 190.1
COc1cc2ccc(=O)oc2c(O[C@@H]2O[C@H](CO)[C@@H](O)[C@H](O)[C@H]2O)c1O | ? | 46[may fluoresce violet] | 287[may fluoresce violet] | ? | 0
CCn1c(SCC(=O)Nc2cccc(OC)c2)nc2c(c1=O)SCC2 | 0 | 0 | 0 | 0 | 0
O=c1[nH]nc(SCc2ccccc2)n1C1CC2C=CC1C2 (stereo not given) | 0 | 0 | 0 | 0 | 0
C=CC[C@H](CC(=O)OC(C)(C)C)C(=O)OC[C@@H]1CCCN1C(=O)[C@@H](CC=C)CC(=O)N[C@H](CO)Cc1ccccc1 | 0 | 0 | 0 | 0 | 0
O=S(=O)(Nc1nc2ccccc2nc1Nc1ccc2c(c1)OCO2)c1ccc(F)cc1 | 0 | 0 | 0 | 0 | 0
COCCOCC(O)CN1CCN(c2ccccc2)CC1 (stereo not given) | 0 | 42[may fluoresce violet] | 0 | 0 | 0
CCOC(=O)c1cc2ccc(OC)c(OC)c2c(=O)s1 | ? | 0 | 211[may fluoresce violet] | - | 0
CCOC(=O)C1=C(C)N(c2ccc(C)cc2)C(=O)/C1=C\c1ccc(O)c(OC)c1 | 0 | 0 | 0 | 0 | 0
CC(=O)c1cccc(NC(=O)CSc2nc(C3CC3)nc3ccccc23)c1 | ? | 32[may fluoresce violet] | 0 | ? | 0
Oc1ccc(Cl)cc1/C=N/c1nccs1 | 0 | 0 | 0 | 0 | 0
COc1ccc(NC(=O)CCN2C(=O)c3ccccc3C2=O)c(OC)c1 | 0 | 0 | 0 | 0 | 0
COc1ccccc1NC(=O)[C@@H]1CCCN1S(=O)(=O)c1ccc(Cl)cc1 | 0 | 0 | 0 | 0 | 0
O=c1[nH]cnc(O)c1C(c1ccc([N+](=O)[O-])cc1)c1c(O)nc[nH]c1=O | 0 | 0 | 0 | 0 | 0
COc1ccc(-c2[nH]ncc2N=Nc2ccccc2)cc1 | 0 | 0 | 0 | 0 | 151
CCOc1ccc(C(=O)N/N=C/c2ccc(SC)cc2)cc1 | 0 | 0 | 0 | 0 | 0
CCCNc1c(NC(=O)c2ccc3c(c2)OCO3)c(=O)oc2ccccc12 | 0 | 0 | 0 | 0 | 0
O=C1NC(=S)N/C1=C\c1ccccc1OCc1ccc(C(=O)O)cc1 | 0 | 0 | 0 | 0 | 0
CCOC(=O)c1cnn(-c2nc(SC)nc3sc4c(c23)CCCC4)c1N | ? | 0 | 187[may fluoresce violet] | - | 0
COCC(C)OC(=O)/C(C#N)=C\c1coc2ccc(C)cc2c1=O (stereo not given) | ? | 0 | 303[may fluoresce violet] | 0 | 0
CCNC(=O)NC(=O)CSc1nc2ccccc2n1CC(C)C | ? | 42[may fluoresce violet] | 388[may fluoresce violet] | 0 | 0
SMILES | CIT2 TOR yeast | RPL19A-GFP yeast | MEP2 TOR yeast | AGP1-GFP MLPCN | LAP4-GFP MLPCN
O=C(NCc1cccnc1)c1cnc2n(c1=O)CCS2 | 164 | 0 | 250 | 0 | 188
C=CCN1C(=O)c2ccc(C(=O)NCC(=O)Nc3c(C)cc(C)cc3C)cc2C1=O | 0 | 0 | 0 | 0 | 0
CC1CN(Cc2nnc(-c3ccccc3)o2)CC(C)O1 (stereo not given) | 0 | 0 | 0 | 0 | 0
O=C(CSc1nnc(CNC(=O)c2ccccc2)o1)NCc1ccc2c(c1)OCO2 | 0 | 0 | 0 | 0 | 0
CC(C)OC(=O)CSc1nc2ncc(Cl)cc2[nH]1 | 0 | 0 | 0 | 0 | 0
Cc1ccc(C(=O)c2ccc([N+](=O)[O-])cc2)cc1 | 0 | 0 | 0 | 0 | 0
Cc1ccc2occ(/C=N/NC(=O)[C@@H](N)Cc3ccccc3)c(=O)c2c1 | 0 | 0 | 0 | 0 | 0
CC(=O)n1cc(Nc2ccc([N+](=O)[O-])cc2)c2ccccc21 | 0 | 0 | 0 | 0 | 0
N/C(=N\OC(=O)c1ccc2ccccc2c1)c1ccccc1Cl | 160 | 0 | 0 | 0 | 0
C/C(CC(=O)Nc1cc(C)ccn1)=N\NC(=O)c1cccc(F)c1 | 0 | 0 | 183 | 0 | 0
O=C(O)c1ccc(N/N=C/c2c(F)cccc2Cl)cc1 | 0 | 0 | 0 | 0 | 154
COc1ccc(-c2[nH]ncc2N=Nc2cc(C)cc(C)c2)cc1 | 0 | 0 | 0 | 0 | 0
N#C/C(C(=O)Nc1ccc(Cl)cc1)=C(/S)Nc1ccccc1 | 0 | 0 | 0 | 0 | 194.3
COc1ccc(NC(=O)CSc2n[nH]c(-c3ccccn3)n2)cc1 | ? | 37[may fluoresce violet] | 314[may fluoresce violet] | ? | 0
CN(C)c1cc[n+](CC(=O)Nc2ccc(Cl)c([N+](=O)[O-])c2)cc1 | ? | 42[may fluoresce violet] | 191[may fluoresce violet] | ? | 0
O=C(CN1CCN(c2ccc(F)cc2)CC1)NCc1ccc(Cl)cc1 | 0 | 0 | 0 | 0 | 0
O=C(Cc1ccc(Cl)cc1)NCCc1ccc(F)cc1 | 0 | 0 | 0 | 0 | 0
CCn1c(SCC(=O)N2CCCCC2)nc2c1c(=O)n(C)c(=O)n2C | ? | 0 | 393.2[may fluoresce violet] | 0 | 0
CCn1c(C)cc(O)c(C(=O)Nc2cccc(Cl)c2)c1=O | 0 | 0 | 0 | 0 | 0
O=C(CCNc1ccc(F)c(Cl)c1)c1ccco1 | 0 | 0 | 0 | 0 | 0
O=C(CSc1nnc(C2COc3ccccc3O2)o1)N1CCN(c2ccccc2)CC1 (stereo not given) | 0 | 0 | 0 | 0 | 0
O=C(COC(=O)C1CCN(c2ccc(C(F)(F)F)cn2)CC1)Nc1cccc(F)c1 | 0 | 0 | 0 | 0 | 151.8
O=C(O)/C(=C\c1ccccc1OC(F)F)Sc1nnc(-c2ccc(F)cc2)o1 | 0 | 0 | 0 | 0 | 0
O=C(NC(=S)NNC(=O)c1ccccc1O)c1cccs1 | 0 | 0 | 0 | 0 | 0
Cc1ccccc1C(=O)NNC1=NCCC1 | 0 | - | 0 | 0 | 0
Cc1nn(Cc2ccccc2)c(Cl)c1C(=O)NCc1ccc(C)n1C | 0 | 0 | 0 | 0 | 0
C=C(C)C1CC=C(C)/C(=N/NC(=O)CNc2ccc(OCC)cc2)C1 (stereo not given) | ? | 0 | 207[may fluoresce violet] | ? | 0
COc1cccc(OC)c1OCCCCCCN1CCN(C)CC1 | 0 | 0 | 0 | 0 | 0
